# Laboratory results reported in PubChem BioAssay (EPA / NIEHS).
# Active and inactive are the calls of the source. Rule for the calls: active = hit-call score of the fitted dose curve at least 0.9, where 1 is the maximum; inactive = score below 0.9.
# How the values were obtained:
# [1] = read-out: TIMP metallopeptidase inhibitor 2 (TIMP2), TIMP2 (gene 7077); test: BSK_KF3CT_TIMP2: BioMAP Diversity Plus: KF3CT Assay for TIMP metallopeptidase inhibitor 2 (TIMP2) Biomarker Activity (AID 2283071); details: primary human keratinocytes with fibroblasts; actives raise or lower the signal
# Procedure, shortened: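 Human primary keratinocyte/foreskin fibroblast co-culture dosed with chemical and sampled at 24 h. TIMP-2 levels quantified by ELISA; bidirectional fitting against DMSO negative control as baseline.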
# [2] = read-out: Transforming growth factor beta 1 (TGFb1), TGFB1 (gene 7040); test: BSK_KF3CT_TGFb1: BioMAP Diversity Plus: KF3CT Assay for Transforming growth factor beta 1 (TGFb1) Biomarker Activity (AID 2283072); details: primary human keratinocytes with fibroblasts; actives raise or lower the signal
# Procedure, shortened: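 Human keratinocyte plus foreskin fibroblast primary co-culture, dosed with chemical for 24 h. TGF-b1 quantified by ELISA. Activity fitted bidirectionally against DMSO negative control as baseline.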
# [3] = read-out: C-C motif chemokine 2 (Homo sapiens) (UniProt P13500); test: BSK_KF3CT_MCP1: BioMAP Diversity Plus: KF3CT Assay for Monocyte Chemoattractant Protein 1 (MCP1/CCL2) Biomarker Activity (AID 2283073); details: primary human keratinocytes with fibroblasts; actives raise or lower the signal
# Procedure, shortened: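 Keratinocytes and foreskin fibroblasts were co-cultured, dosed with chemical, and sampled 24 h later. MCP-1 was quantified by ELISA, and the endpoint was analyzed with bidirectional fitting using DMSO as negative control.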
# [4] = read-out: urokinase plasminogen activator (uPA), PLAU (gene 5328); test: BSK_KF3CT_uPA: BioMAP Diversity Plus: KF3CT Assay for urokinase plasminogen activator (uPA) Biomarker Activity (AID 2283075); details: primary human keratinocytes with fibroblasts; actives raise or lower the signal
# Procedure, shortened: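 ELISA readout of uPA, analyzed for signal gain or loss relative to DMSO, from a human primary keratinocyte–foreskin fibroblast co-culture measured 24 h after chemical treatment.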
# CD40, CD40 (gene 958) [5] = test: BSK_LPS_CD40: BioMAP Diversity Plus: LPS Assay for CD40 Biomarker Activity (AID 2283076); details: primary human HUVEC with PBMC; actives raise or lower the signal
# Procedure, shortened: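 CD40 signal, measured by ELISA, is fitted in both directions relative to DMSO vehicle. The system is an LPS-driven human vascular primary co-culture of endothelial cells and PBMC, sampled 24 h after compound addition.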
# [6] = BSK_LPS_SRB: Viability Assessment in the BioMAP Diversity Plus: LPS Assay (AID 2283079); details: primary human HUVEC with PBMC;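 note: total protein by sulforhodamine B absorbance as a cytotoxicity measure; measured one day after compound addition; fitted in both directions against DMSO so loss or gain of signal counts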
# Procedure, shortened: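 Overt cytotoxicity was gauged by sulforhodamine B total-protein staining in a primary human vascular endothelial and mononuclear cell co-culture 24 h post-dosing. Activity was fitted in both directions relative to DMSO.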
# [7] = read-out: Interleukin-1 alpha (IL1a), IL1A (gene 3552); test: BSK_LPS_IL1a: BioMAP Diversity Plus: LPS Assay for Interleukin-1 alpha (IL1a) Biomarker Activity (AID 2283080); details: primary human HUVEC with PBMC; actives raise or lower the signal
# Procedure, shortened: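 Measured: IL-1 alpha via ELISA at 24 h in LPS-activated human umbilical vein endothelium–PBMC co-culture. Baseline: DMSO, bidirectional fitting.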
# [8] = read-out: Monocyte Chemoattractant Protein-1 (MCP1), CCL2 (gene 6347); test: BSK_LPS_MCP1: BioMAP Diversity Plus: LPS Assay for Monocyte Chemoattractant Protein-1 (MCP1) Biomarker Activity (AID 2283081); details: primary human HUVEC with PBMC; actives raise or lower the signal;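 for AC50: secreted MCP-1 protein quantified by ELISA in culture supernatant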
# Procedure, shortened: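 LPS-stimulated HUVEC/PBMC co-culture; chemical, 24 h; MCP-1 by ELISA; bidirectional fit vs DMSO; cytotoxicity via SRB (0.1% stain, 10% TCA fix, 560 nm) in parallel wells.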
# [9] = BSK_LPS_PGE2: BioMAP Diversity Plus: LPS Assay for Prostaglandin E2 (PGE2) Biomarker Activity (AID 2283082); details: primary human HUVEC with PBMC; actives raise or lower the signal;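 for AC50: secreted prostaglandin E2 measured by ELISA in LPS-stimulated co-culture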
# Procedure, shortened: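 HUVEC plus PBMC co-culture stimulated with LPS; secreted PGE2 quantified by ELISA 24 h after chemical dosing. Activity fitted bidirectionally against DMSO as negative control and baseline; parallel SRB total-protein staining served as cytotoxicity check.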
# [10] = read-out: Macrophage colony-stimulating factor (MCSF), CSF1 (gene 1435); test: BSK_LPS_MCSF: BioMAP Diversity Plus: LPS Assay for Macrophage colony-stimulating factor (MCSF) Biomarker Activity (AID 2283083); details: primary human HUVEC with PBMC; actives raise or lower the signal
# Procedure, shortened: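 Compound is added to a human vascular primary co-culture of umbilical vein endothelium and blood mononuclear cells. After 24 h, M-CSF is quantified by ELISA. Signal changes are fitted in both directions against DMSO.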
# [11] = read-out: Tissue Factor, F3 (gene 2152); test: BSK_LPS_TissueFactor: BioMAP Diversity Plus: LPS Assay for Tissue Factor Biomarker Activity (AID 2283084); details: primary human HUVEC with PBMC; actives raise or lower the signal
# Procedure, shortened: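 In this co-culture system of umbilical vein endothelium with PBMC, stimulated with LPS, cell-surface CD142 is detected by ELISA at 24 h. Endpoint values derive from bidirectional fitting, DMSO serving as baseline.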
# [12] = read-out: Tumor necrosis factor (Homo sapiens) (UniProt P01375); test: BSK_LPS_TNFa: BioMAP Diversity Plus: LPS Assay for Tumour Necrosis Factor alpha (TNFa) Biomarker Activity (AID 2283085); details: primary human HUVEC with PBMC; actives raise or lower the signal
# Procedure, shortened: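 Human umbilical vein endothelial cells co-cultured with PBMC were exposed to test chemical and TNFa measured by ELISA 24 h after dosing. Bidirectional curve fitting was done relative to DMSO as negative control and baseline.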
# [13] = read-out: Vascular cell adhesion molecule 1 (VCAM1), VCAM1 (gene 7412); test: BSK_LPS_VCAM1: BioMAP Diversity Plus: LPS Assay for Vascular cell adhesion molecule 1 (VCAM1) Biomarker Activity (AID 2283086); details: primary human HUVEC with PBMC; actives raise or lower the signal
# Procedure, shortened: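 Human umbilical vein endothelial cells co-cultured with peripheral blood mononuclear cells under LPS stimulation were exposed to test chemical for 24 h. VCAM-1 levels were then measured by ELISA, with bidirectional curve fitting relative to DMSO as negative control and baseline.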
# CD38, CD38 (gene 952) = test: BSK_SAg_CD38: BioMAP Diversity Plus: SAg Assay for CD38 Biomarker Activity (AID 2283087); details: primary human HUVEC with PBMC; actives raise or lower the signal
# Procedure, shortened: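 Fluorescence ELISA of cell-surface CD38 served as the read-out, with either increase or decrease fitted against DMSO controls. Cells were a human umbilical vein endothelium plus PBMC co-culture under SEB/TSST-1 stimulation, measured 24 h after dosing.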
# CD40, CD40 (gene 958) [14] = test: BSK_SAg_CD40: BioMAP Diversity Plus: SAg Assay for CD40 Biomarker Activity (AID 2283088); details: primary human HUVEC with PBMC; actives raise or lower the signal
# Procedure, shortened: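 Fluorescence ELISA read-out of CD40 from umbilical vein endothelium plus peripheral blood mononuclear cells, sampled 24 h after dosing. Values come from bidirectional curve fitting with DMSO as baseline.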
# CD69, CD69 (gene 969) = test: BSK_SAg_CD69: BioMAP Diversity Plus: SAg Assay for CD69 Biomarker Activity (AID 2283089); details: primary human HUVEC with PBMC; actives raise or lower the signal;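 for AC50: cell surface CD69 protein quantified by ELISA with fluorescence detection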
# Procedure, shortened: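 HUVEC co-cultured with PBMC were dosed with chemical, and CD69 was measured by ELISA with fluorescence read-out 24 h later. Bidirectional curve fitting used DMSO as negative control and activity baseline.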
# [15] = read-out: Monocyte Chemoattractant Protein-1 (MCP1), CCL2 (gene 6347); test: BSK_SAg_MCP1: BioMAP Diversity Plus: SAg Assay for Monocyte Chemoattractant Protein-1 (MCP1) Biomarker Activity (AID 2283090); details: primary human HUVEC with PBMC; actives raise or lower the signal
# Procedure, shortened: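 MCP-1 levels in the endothelial–PBMC SAg co-culture were quantified by ELISA at 24 h post-dosing; both increases and decreases versus DMSO scored. Cytotoxicity monitored by SRB total protein in parallel cultures.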
# [16] = read-out: Interleukin-8 (IL8), CXCL8 (gene 3576); test: BSK_LPS_IL8: BioMAP Diversity Plus: LPS Assay for Interleukin-8 (IL8) Biomarker Activity (AID 2283078); details: primary human HUVEC with PBMC; actives raise or lower the signal
# Procedure, shortened: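 Endothelial cells and PBMC from human donors are co-cultured, treated with chemicals and LPS, then assayed for IL-8 by ELISA after 24 h. Parallel SRB staining (0.1% SRB after 10% TCA fixation, 560 nm) flags cytotoxicity.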
# [17] = read-out: E-selectin (Homo sapiens) (UniProt P16581); test: BSK_LPS_Eselectin: BioMAP Diversity Plus: LPS Assay for Eselectin Biomarker Activity (AID 2283077); details: primary human HUVEC with PBMC; actives raise or lower the signal
# Procedure, shortened: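 Signal of E-selectin, detected by ELISA, served as the endpoint; cells were umbilical vein endothelium with PBMC, read 24 h after treatment. DMSO defined baseline, and both increases and decreases were fitted.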
# Tumor necrosis factor (Homo sapiens), sequence (P01375 whole entry, looked up): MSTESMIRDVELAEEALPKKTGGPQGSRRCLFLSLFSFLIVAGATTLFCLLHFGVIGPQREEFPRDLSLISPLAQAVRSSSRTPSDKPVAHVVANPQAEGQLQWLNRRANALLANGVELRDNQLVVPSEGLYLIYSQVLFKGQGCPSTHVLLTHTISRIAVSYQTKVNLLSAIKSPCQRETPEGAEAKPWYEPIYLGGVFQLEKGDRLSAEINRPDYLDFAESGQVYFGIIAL
# E-selectin (Homo sapiens), sequence (P16581 whole entry, looked up): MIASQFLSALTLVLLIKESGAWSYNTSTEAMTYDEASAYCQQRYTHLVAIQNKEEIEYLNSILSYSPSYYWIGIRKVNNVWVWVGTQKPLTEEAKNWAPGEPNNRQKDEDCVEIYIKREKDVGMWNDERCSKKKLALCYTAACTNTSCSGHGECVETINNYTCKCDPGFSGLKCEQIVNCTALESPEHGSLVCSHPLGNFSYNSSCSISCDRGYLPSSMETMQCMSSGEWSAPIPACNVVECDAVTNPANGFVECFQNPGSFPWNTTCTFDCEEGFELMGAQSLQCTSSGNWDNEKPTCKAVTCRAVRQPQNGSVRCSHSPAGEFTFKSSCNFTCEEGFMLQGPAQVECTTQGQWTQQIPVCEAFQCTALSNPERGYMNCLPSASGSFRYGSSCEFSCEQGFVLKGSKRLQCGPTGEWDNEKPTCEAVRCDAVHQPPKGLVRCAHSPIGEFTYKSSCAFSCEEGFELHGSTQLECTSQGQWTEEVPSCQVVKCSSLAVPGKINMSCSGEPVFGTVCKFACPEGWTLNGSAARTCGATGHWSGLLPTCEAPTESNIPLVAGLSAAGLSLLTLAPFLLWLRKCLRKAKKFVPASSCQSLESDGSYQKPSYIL
smiles,measurement,setting,value
CNC(=O)N(C)c1nnc(C(C)(C)C)s1,outcome,[1],inactive
same,outcome,[2],inactive
same,outcome,[3],inactive
same,outcome,[4],inactive
same,outcome,"CD40, CD40 (gene 958) [5]",inactive
same,outcome,[6],inactive
same,outcome,[7],inactive
same,outcome,[8],inactive
same,outcome,[9],inactive
same,outcome,[10],inactive
same,outcome,[11],inactive
same,outcome,[12],inactive
same,outcome,[13],inactive
same,outcome,"CD38, CD38 (gene 952)",inactive
same,outcome,"CD40, CD40 (gene 958) [14]",inactive
same,outcome,"CD69, CD69 (gene 969)",inactive
same,outcome,[15],inactive
N#CN=C1SCCN1Cc1ccc(Cl)nc1,outcome,[1],inactive
same,outcome,[2],inactive
same,outcome,[3],inactive
same,outcome,[4],inactive
same,outcome,"CD40, CD40 (gene 958) [5]",inactive
same,outcome,[16],inactive
same,outcome,[6],inactive
same,outcome,[7],inactive
same,outcome,[8],inactive
same,outcome,[9],inactive
same,outcome,[10],inactive
same,outcome,[11],inactive
same,outcome,[12],inactive
same,outcome,[13],inactive
same,outcome,"CD38, CD38 (gene 952)",inactive
same,outcome,"CD40, CD40 (gene 958) [14]",inactive
same,outcome,"CD69, CD69 (gene 969)",inactive
same,outcome,[15],inactive
COCc1cnc(C2=NC(C)(C(C)C)C(=O)N2)c(C(=O)O)c1 (stereo unspecified),outcome,[1],inactive
same,outcome,[2],inactive
same,outcome,[3],inactive
same,outcome,[4],inactive
same,outcome,"CD40, CD40 (gene 958) [5]",inactive
same,outcome,[6],inactive
same,outcome,[7],inactive
same,outcome,[8],inactive
same,outcome,[9],inactive
same,outcome,[10],inactive
same,outcome,[11],inactive
same,outcome,[12],inactive
same,outcome,[13],inactive
same,outcome,"CD38, CD38 (gene 952)",inactive
same,outcome,"CD40, CD40 (gene 958) [14]",inactive
same,outcome,"CD69, CD69 (gene 969)",inactive
same,outcome,[15],inactive
Cc1ccc(N=CN(C)C=Nc2ccc(C)cc2C)c(C)c1,AC50,[1],26.2 µM (active)
same,outcome,[2],inactive
same,outcome,[3],inactive
same,AC50,[4],26.9 µM (active)
same,AC50,"CD40, CD40 (gene 958) [5]",29.5 µM (active)
same,AC50,[16],33.6 µM (active)
same,AC50,[6],31.7 µM (active)
same,AC50,[7],30.2 µM (active)
same,AC50,[8],31.7 µM (active)
same,AC50,[9],11.6 µM (active)
same,AC50,[10],32.6 µM (active)
same,AC50,[11],32.6 µM (active)
same,AC50,[12],33.6 µM (active)
same,AC50,[13],26.6 µM (active)
same,AC50,"CD38, CD38 (gene 952)",29.1 µM (active)
same,AC50,"CD40, CD40 (gene 958) [14]",31.9 µM (active)
same,AC50,"CD69, CD69 (gene 969)",31.5 µM (active)
same,AC50,[15],30.9 µM (active)
CN=C=S,outcome,[1],inactive
same,outcome,[2],inactive
same,outcome,[3],inactive
same,outcome,[4],inactive
same,outcome,"CD40, CD40 (gene 958) [5]",inactive
same,outcome,[17],inactive
same,outcome,[16],inactive
same,outcome,[6],inactive
same,outcome,[7],inactive
same,outcome,[8],inactive
same,outcome,[9],inactive
same,outcome,[10],inactive
same,outcome,[11],inactive
same,outcome,[12],inactive
same,outcome,[13],inactive
same,AC50,"CD38, CD38 (gene 952)",10 µM (active)
same,AC50,"CD40, CD40 (gene 958) [14]",13.5 µM (active)
same,outcome,"CD69, CD69 (gene 969)",inactive
same,AC50,[15],20 µM (active)
O=c1n(Cl)c(=O)n(Cl)c(=O)n1Cl,outcome,[1],inactive
same,outcome,[2],inactive
same,outcome,[3],inactive
same,outcome,[4],inactive
same,outcome,"CD40, CD40 (gene 958) [5]",inactive
same,outcome,[17],inactive
same,outcome,[6],inactive
same,outcome,[7],inactive
same,outcome,[8],inactive
same,outcome,[9],inactive
same,outcome,[10],inactive
same,AC50,[11],0.966 µM (active)
same,outcome,[12],inactive
same,outcome,[13],inactive
same,outcome,"CD38, CD38 (gene 952)",inactive
same,outcome,"CD40, CD40 (gene 958) [14]",inactive
same,outcome,"CD69, CD69 (gene 969)",inactive
same,AC50,[15],11.6 µM (active)
CCNP(=S)(OC)O/C(C)=C/C(=O)OC(C)C (stereo unspecified),outcome,[1],inactive
same,outcome,[2],inactive
same,AC50,[3],0.733 µM (active)
same,outcome,[4],inactive
same,outcome,"CD40, CD40 (gene 958) [5]",inactive
same,outcome,[17],inactive
same,outcome,[16],inactive
same,outcome,[6],inactive
same,outcome,[7],inactive
same,outcome,[8],inactive
same,outcome,[9],inactive
same,outcome,[10],inactive
same,outcome,[11],inactive
same,outcome,[12],inactive
same,outcome,[13],inactive
same,outcome,"CD38, CD38 (gene 952)",inactive
same,outcome,"CD40, CD40 (gene 958) [14]",inactive
same,outcome,"CD69, CD69 (gene 969)",inactive
same,outcome,[15],inactive
